ChEMBL document CHEMBL2218924, “A broad activity screen in support of a chemogenomic map for kinase signalling research and drug discovery” (Biochem J, 2013)

Legend:
[1] = target: Tyrosine-protein kinase SYK (Homo sapiens) (UniProt P43405); settings: at 10 µM
[2] = target: T1, Mitogen-activated protein kinase kinase kinase 7 (Homo sapiens) (UniProt O43318); settings: at 1 µM
T1 sequence (whole entry): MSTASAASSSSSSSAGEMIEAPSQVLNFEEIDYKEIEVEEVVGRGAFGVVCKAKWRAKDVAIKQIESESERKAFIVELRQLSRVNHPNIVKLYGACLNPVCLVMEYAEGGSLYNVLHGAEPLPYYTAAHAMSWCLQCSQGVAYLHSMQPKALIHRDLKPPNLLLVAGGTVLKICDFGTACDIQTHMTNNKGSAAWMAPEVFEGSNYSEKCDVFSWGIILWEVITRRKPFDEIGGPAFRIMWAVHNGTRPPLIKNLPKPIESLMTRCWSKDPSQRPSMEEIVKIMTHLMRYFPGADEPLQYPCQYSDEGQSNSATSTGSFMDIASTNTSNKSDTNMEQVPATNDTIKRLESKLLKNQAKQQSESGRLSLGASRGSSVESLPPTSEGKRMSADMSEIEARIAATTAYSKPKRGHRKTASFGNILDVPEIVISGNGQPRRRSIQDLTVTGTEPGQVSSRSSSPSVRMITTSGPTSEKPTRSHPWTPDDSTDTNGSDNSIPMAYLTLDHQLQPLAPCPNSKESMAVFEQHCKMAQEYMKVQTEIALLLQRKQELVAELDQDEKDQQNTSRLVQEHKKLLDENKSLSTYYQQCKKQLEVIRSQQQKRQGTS

[3] = target: T1, Mitogen-activated protein kinase kinase kinase 7 (Homo sapiens); settings: at 10 µM
[4] = target: T2, Serine/threonine-protein kinase TAO1 (Homo sapiens) (UniProt Q7L7X3); settings: at 1 µM
T2 sequence (whole entry): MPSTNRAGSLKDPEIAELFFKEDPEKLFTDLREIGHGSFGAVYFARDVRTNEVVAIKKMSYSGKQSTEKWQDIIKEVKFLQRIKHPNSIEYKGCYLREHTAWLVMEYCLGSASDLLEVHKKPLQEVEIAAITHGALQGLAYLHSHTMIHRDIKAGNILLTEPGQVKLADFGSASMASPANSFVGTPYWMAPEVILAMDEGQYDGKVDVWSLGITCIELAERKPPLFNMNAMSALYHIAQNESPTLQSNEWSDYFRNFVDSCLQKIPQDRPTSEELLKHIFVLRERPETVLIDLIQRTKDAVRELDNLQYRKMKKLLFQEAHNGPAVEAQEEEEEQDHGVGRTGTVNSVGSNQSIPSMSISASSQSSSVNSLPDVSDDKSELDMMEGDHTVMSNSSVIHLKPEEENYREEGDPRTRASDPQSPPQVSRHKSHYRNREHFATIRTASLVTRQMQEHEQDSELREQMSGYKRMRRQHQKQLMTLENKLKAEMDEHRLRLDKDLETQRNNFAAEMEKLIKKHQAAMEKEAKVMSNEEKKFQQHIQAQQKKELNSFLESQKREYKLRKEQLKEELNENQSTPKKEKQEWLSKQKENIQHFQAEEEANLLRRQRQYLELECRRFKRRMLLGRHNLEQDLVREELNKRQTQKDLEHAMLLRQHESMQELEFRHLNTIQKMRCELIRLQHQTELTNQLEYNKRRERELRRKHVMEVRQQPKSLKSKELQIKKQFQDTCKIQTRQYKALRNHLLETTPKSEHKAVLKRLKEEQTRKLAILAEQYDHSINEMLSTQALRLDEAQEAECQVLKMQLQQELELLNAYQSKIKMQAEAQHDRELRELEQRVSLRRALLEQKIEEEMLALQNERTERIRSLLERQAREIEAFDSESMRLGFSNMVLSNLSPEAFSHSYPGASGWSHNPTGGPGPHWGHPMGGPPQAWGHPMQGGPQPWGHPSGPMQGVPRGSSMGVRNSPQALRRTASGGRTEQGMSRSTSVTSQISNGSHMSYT

[5] = target: T2, Serine/threonine-protein kinase TAO1 (Homo sapiens); settings: at 10 µM
[6] = target: T3, Serine/threonine-protein kinase TAO2 (Homo sapiens) (UniProt Q9UL54); settings: at 1 µM
T3 sequence (whole entry): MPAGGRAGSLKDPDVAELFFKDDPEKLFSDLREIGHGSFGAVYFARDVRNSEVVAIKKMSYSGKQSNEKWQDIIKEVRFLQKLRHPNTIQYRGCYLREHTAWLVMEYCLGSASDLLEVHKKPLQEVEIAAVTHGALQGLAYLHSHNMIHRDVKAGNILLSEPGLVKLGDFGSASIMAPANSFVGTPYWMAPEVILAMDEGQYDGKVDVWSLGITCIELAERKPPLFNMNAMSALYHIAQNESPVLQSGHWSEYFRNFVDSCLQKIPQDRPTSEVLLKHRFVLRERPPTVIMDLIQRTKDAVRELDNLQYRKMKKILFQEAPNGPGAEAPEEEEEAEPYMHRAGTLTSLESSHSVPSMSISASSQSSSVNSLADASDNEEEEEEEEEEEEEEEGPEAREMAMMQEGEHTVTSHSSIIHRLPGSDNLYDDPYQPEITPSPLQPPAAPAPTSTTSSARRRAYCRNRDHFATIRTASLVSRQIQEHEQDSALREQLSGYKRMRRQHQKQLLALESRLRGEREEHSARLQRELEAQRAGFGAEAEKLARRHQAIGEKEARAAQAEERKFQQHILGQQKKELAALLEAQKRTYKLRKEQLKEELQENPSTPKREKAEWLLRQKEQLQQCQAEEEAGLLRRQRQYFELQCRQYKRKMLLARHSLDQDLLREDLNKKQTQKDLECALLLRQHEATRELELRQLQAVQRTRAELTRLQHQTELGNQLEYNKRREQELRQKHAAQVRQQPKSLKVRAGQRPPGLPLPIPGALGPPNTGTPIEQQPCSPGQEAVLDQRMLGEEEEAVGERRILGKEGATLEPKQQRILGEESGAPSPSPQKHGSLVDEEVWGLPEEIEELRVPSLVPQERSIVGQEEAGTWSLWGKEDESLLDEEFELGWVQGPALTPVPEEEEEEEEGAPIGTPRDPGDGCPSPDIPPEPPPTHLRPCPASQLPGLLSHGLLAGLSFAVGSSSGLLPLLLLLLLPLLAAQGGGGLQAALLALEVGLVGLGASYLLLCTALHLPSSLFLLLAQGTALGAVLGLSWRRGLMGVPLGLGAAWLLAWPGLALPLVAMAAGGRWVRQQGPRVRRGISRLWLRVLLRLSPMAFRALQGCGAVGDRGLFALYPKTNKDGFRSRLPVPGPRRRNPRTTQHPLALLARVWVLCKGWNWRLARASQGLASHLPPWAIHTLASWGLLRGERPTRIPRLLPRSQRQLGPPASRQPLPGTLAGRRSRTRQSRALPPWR

[7] = target: T3, Serine/threonine-protein kinase TAO2 (Homo sapiens); settings: at 10 µM
[8] = target: T4, Serine/threonine-protein kinase TAO3 (Homo sapiens) (UniProt Q9H2K8); settings: at 1 µM
T4 sequence (whole entry): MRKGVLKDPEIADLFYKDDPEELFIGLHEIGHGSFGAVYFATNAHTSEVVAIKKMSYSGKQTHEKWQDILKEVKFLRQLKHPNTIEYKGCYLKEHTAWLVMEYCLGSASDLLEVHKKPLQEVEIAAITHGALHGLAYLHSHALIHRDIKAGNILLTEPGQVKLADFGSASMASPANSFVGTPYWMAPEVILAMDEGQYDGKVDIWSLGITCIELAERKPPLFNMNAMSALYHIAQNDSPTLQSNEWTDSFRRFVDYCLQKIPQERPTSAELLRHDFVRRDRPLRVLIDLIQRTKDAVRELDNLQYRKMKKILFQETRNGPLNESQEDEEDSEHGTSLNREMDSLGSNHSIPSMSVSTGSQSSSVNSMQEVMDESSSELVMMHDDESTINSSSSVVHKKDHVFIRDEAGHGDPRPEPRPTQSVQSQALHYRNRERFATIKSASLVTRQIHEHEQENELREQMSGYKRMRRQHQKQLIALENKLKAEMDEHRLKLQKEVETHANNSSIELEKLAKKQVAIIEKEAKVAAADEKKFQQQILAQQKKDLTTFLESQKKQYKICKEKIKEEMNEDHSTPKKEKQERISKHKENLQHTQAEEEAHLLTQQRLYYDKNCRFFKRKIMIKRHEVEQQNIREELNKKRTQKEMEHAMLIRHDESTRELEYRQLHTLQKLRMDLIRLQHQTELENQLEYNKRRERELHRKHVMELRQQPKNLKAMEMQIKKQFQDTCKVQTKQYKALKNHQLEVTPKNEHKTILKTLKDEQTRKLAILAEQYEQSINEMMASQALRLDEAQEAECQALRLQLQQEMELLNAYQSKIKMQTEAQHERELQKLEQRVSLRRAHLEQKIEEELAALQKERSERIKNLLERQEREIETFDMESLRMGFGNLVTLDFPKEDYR

[9] = target: T4, Serine/threonine-protein kinase TAO3 (Homo sapiens); settings: at 10 µM
[10] = target: T5, Serine/threonine-protein kinase TBK1 (Homo sapiens) (UniProt Q9UHD2); settings: at 1 µM
T5 sequence (whole entry): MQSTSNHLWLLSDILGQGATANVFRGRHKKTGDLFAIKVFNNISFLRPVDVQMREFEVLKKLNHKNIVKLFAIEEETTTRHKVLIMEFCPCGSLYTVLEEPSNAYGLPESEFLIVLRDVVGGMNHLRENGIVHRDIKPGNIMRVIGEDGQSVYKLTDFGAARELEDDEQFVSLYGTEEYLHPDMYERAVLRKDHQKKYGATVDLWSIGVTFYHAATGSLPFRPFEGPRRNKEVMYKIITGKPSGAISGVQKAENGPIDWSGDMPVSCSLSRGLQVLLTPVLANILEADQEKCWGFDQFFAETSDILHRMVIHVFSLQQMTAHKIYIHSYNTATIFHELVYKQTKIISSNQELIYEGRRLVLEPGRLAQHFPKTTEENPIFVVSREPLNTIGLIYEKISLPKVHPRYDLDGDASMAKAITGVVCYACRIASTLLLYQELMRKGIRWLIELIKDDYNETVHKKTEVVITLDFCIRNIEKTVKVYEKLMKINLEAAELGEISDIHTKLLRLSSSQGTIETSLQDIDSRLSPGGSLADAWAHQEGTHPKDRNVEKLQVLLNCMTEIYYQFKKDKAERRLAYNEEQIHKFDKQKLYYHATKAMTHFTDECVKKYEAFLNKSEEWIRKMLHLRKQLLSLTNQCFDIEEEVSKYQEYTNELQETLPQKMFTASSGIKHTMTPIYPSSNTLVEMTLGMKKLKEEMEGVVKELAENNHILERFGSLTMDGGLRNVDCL

## COc1cc2ncnc(Nc3ccc(O)c(Br)c3)c2cc1OC
[1]
  residual activity: 68%
[2]
  residual activity: 81%
[3]
  residual activity: 62%
[4]
  residual activity: 86%
[5]
  residual activity: 48%
[6]
  residual activity: 98%
[7]
  residual activity: 75%
[8]
  residual activity: 82%
[9]
  residual activity: 61%
[10]
  residual activity: 41%
